Screen size: about 64,000 compounds; about 15 (0.02%) were called active. No rule for the calls is given here. Only a sample is shown. Measured potencies and affinities stand elsewhere.
molecular target: Bcl-2-related protein A1 (Mus musculus) (UniProt Q07440); assay: Bfl-1 inhibitors, primary screen, biochemical, fluorescence polarization, FITC-Bid, mouse (AID 432); settings: FITC-Bid BH3 peptide fluorescence polarization displacement; at 20 µM; hits give high values
Sequence (Q07440 whole entry, looked up): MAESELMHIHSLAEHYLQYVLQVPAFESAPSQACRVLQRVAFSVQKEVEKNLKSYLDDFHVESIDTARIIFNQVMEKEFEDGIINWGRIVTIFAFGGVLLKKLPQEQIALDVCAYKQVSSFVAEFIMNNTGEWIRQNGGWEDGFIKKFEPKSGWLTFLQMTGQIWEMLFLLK

displacement, inactive:
NC(=O)CSc1nnc(-c2ccc(S(=O)(=O)N3CCCC3)cc2)n1Cc1ccco1 -5.3%, CC1CCN(CCCNC(=O)c2cc3sccc3n2C)CC1 1.5%, CCN1CCN(CC(=O)Nc2c(C(=O)OC)[nH]c3cccc(Cl)c23)CC1 -4.1%, O=C(O)c1ccc(NS(=O)(=O)c2ccc(Cl)cc2)cc1 -8.2%, CCn1c(SC(C)C(=O)O)nc2sc3c(c2c1=O)CCC3 (stereo unspecified) 22.5%, CCn1c(SCC(=O)OC)nc2sc3c(c2c1=O)CCC3 2.2%, Cn1c(=O)c2ncn(CC(=O)NCCC3=CCCCC3)c2n(C)c1=O -18.3%, COCCCNC(=O)Cn1cc2c(n1)CCCCC2 5%, O=C(c1cccc(S(=O)(=O)N2CCCCC2)c1)N1CCOCC1 -1.1%, CS(=O)(=O)c1nc(-c2ccccc2)cc(C(F)(F)F)n1 37.1%, COc1ccc(-c2cc(C(F)(F)F)nc(NC3CCCC3)n2)cc1OC -2.6%, CCOC(=O)Nc1c(O)ccc2oc(C)c(-c3ccccc3)c12 1.9%, Cc1ccc(C)c(-n2nnnc2SCC(=O)NCCC2=CCCCC2)c1 8.5%, CCc1ccccc1NC1=NCC(=O)N1C1CCCCC1 0.4%, Cc1ccc(CN2C(=O)CCC2C(=O)NC2CCCC2)cc1 (stereo unspecified) -12%, Cc1cc(O)ccc1Nc1nc2ccccc2nc1Nc1ccc(O)cc1C -1.4%, Cc1cc(NC(=O)Nc2cccc3ccccc23)no1 -1.4%, CN1CCN(C2=C(Cl)C(=O)N(c3cccc(Cl)c3)C2=O)CC1 32.3%, CN1CCN(C2=C(Cl)C(=O)N(c3ccc(Cl)cc3)C2=O)CC1 49.4%, CCSc1nnc(NC(=O)C(C)(C(F)(F)F)C(F)(F)F)s1 -5.7%, CCSc1nnc(NC(=O)C(C)C)s1 0.1%, Cc1ccc(C2C(C#N)=C(N)SC(N)=C2C#N)c(C)c1 -31.9%, NS(=O)(=O)c1ccc(-n2nncc2C23CC4CC(CC(C4)C2)C3)cc1 -2.1%, COC(=O)C1=C(N)Oc2cc(C)n(CC3CCCO3)c(=O)c2C1c1ccc(Cl)cc1 (stereo unspecified) -2.1%, c1cn(-c2ncnc3sc4c(c23)CCCC4)cn1 -0.8%, O=C(NCc1ccccc1)c1c[nH]c2ccc(S(=O)(=O)Nc3ccc4c(c3)OCCO4)cc2c1=O -3.6%, O=C(Nn1c(C2CCC2)nc2ccccc2c1=O)C1CCC1 -9%, Cn1c(=O)[nH]c(=O)c2c1nc(Br)n2Cc1ccccc1F -3.5%, CC(=O)c1ccc(OCC(O)CN2CCN(c3ccccn3)CC2)cc1 (stereo unspecified) -0.7%, CC1=CC(C)(C)N2C(=O)C3(C(C#N)=C(N)Oc4cc(O)ccc43)c3cccc1c32 (stereo unspecified) -2.9%, O=C(Nc1ccc2c(c1)OCO2)c1cnn2c(C(F)(F)F)cc(-c3ccco3)nc12 1%, COc1ccc(NC(=O)c2cnn3c(C(F)(F)F)cc(-c4ccco4)nc23)cc1OC 12%, COc1ccccc1N1CCN(C(=O)C(C)N(c2ccc(C)c(C)c2)S(C)(=O)=O)CC1 (stereo unspecified) -2%, COCCNC(=O)Cn1nc(C(F)(F)F)c(Br)c1C -0.1%, CC1CCC(NC(=O)CN2CCCN(Cc3ccc(F)cc3Cl)C2=O)CC1 (stereo unspecified) -0.5%, O=C(CN1C(=O)CC(c2ccco2)Sc2ccccc21)NCC1CCCO1 (stereo unspecified) -4.3%, CCCN1CCN(C(=O)Cn2cccc2C(=O)c2ccccc2)CC1 -2.4%, COC(=O)CCC(=O)Nc1ccc(NC(C)=O)cc1 0.3%, COc1ccc(OC)c(S(=O)(=O)n2nc(-c3ccccc3)cc2N)c1 -0.3%, COc1ccc(S(=O)(=O)n2nc(-c3cc(OC)c(OC)c(OC)c3)cc2N)cc1OC 3.4%, CC(C)(C)Sc1nc(O)cc(=O)[nH]1 -4.4%, CN(c1ccccc1)S(=O)(=O)c1cc(C(=O)N2CCN(c3ccccn3)CC2)ccc1Cl -4.6%, CC1CN(C(=O)c2ccc(C(=O)c3ccccc3)cc2)CC(C)O1 (stereo unspecified) -0.8%, O=C1CC2CS(=O)(=O)CC2N1C1CCCCC1 (stereo unspecified) 2%, CCN(CC)S(=O)(=O)c1ccc(Cl)c(C(=O)NCC2CCCO2)c1 (stereo unspecified) -6.5%, COc1ccc(-c2ccc(-c3noc(-c4ccccc4)n3)c(OC)n2)cc1 -44.4%, COc1nc(-c2ccccc2)ccc1-c1noc(-c2ccc(F)cc2)n1 -1.8%, COc1cc(OC)cc(-c2nc(-c3cc4cc(C)ccc4nc3OC)no2)c1 -2%, COc1cccc(-c2nc(-c3ccccc3)no2)c1 -9.1%, COCCNC(=O)C(c1ccccc1)N(Cc1cccs1)C(=O)Cn1nnc2ccccc21 (stereo unspecified) 4.1%, CCCCCOc1ccc(C(=O)NC(CCC)C(=O)O)cc1 (stereo unspecified) 0.1%, CCCn1nnc(NCc2ccc(OCc3cccs3)c(OC)c2)n1 1.2%, CCCNC(=O)Nc1cc(C)on1 -15.6%, N#Cc1cc2c(nc1SCC1COc3ccccc3O1)CCC2 (stereo unspecified) -4.2%, O=C(CC(c1ccccc1O)N1CCCCC1)N1CCCCC1 (stereo unspecified) -9.2%, COc1ccccc1-n1cnnc1SC1CCOC1=O (stereo unspecified) -0.5%, O=C(CSc1nnnn1C1CCCCC1)Nc1cccc(NC(=O)c2ccco2)c1 6.6%, Cc1c(C(=O)NCc2cccnc2)oc2c1C(=O)CC(C)(C)C2 -2.3%, CCCc1[nH]nc2c1C(CCc1ccccc1)C(C#N)=C(N)O2 (stereo unspecified) -3.6%, Cc1nc(SCC(=O)NCC2CCCO2)c2oc3ccccc3c2n1 (stereo unspecified) -3.4%, CC(C)(O)c1nnn(-c2ccccc2)c1C(F)(F)F -3%, COc1cccc(CNCC(=O)N2C(C)CCCC2C)c1 (stereo unspecified) -0.5%, CNC(=O)c1cc2ccc(OC)cc2oc1=O -6.1%, O=C1CCc2cc(S(=O)(=O)N3CCC(C(=O)NC4CCCc5ccccc54)CC3)ccc2N1 (stereo unspecified) -5.6%, Cc1csc(-c2cnn(-c3ccccc3)c2NC(=O)c2ccccc2)n1 -3.3%, COc1cccc(-c2nn(C)c3sc(C(=O)NCc4ccccn4)cc23)c1 3.4%, COC(=O)c1ccc(NC(=O)C2C3C=CC(O3)C2C(=O)O)cc1 (stereo unspecified) 1.3%, Cc1cccc(-n2c(SCC(=O)N3CCCC3)nnc2-c2ccccn2)c1C -5.2%, CCC/C(O)=C1\C(=O)CC(C)(C)CC1=NCCO 2.8%, O=S(=O)(c1ccc(Br)s1)n1cccn1 -3.1%, O=C(Nc1nncs1)C1COc2ccccc2O1 (stereo unspecified) -5%, O=C(NC(NCCCN1CCOCC1)(C(F)(F)F)C(F)(F)F)C1CCCCC1 -1.1%, Cc1nc(NCCN2CCOCC2)c2nnn(Cc3c(F)cccc3Cl)c2n1 -1.3%, CCOC(=O)/C(C#N)=C(\N)C(C)C(=O)Nc1ccccn1 (stereo unspecified) -3.2%, CCOC(=O)CNC(=O)CSc1nc2cccnc2n1C1CCCCC1 -8.1%, Cn1c(NC(=O)c2cc(Br)ccc2Cl)cc(=O)n(C)c1=O -6.3%

Source: PubChem BioAssay AID432 (Sanford-Burnham Center for Chemical Genomics, 2006)
